{
  "source": "PubChem BioAssay AID485344",
  "about": "(National Center for Advancing Translational Sciences (NCATS), 2010)",
  "note": "About 6,900 (2%) of roughly 340,000 compounds were called active. The sample as a whole holds a higher share of actives than the screen did. Values without a mark were called inactive. Rule as the data show it: active = inhibition above about 30%; inactive = below that, where a call was filed.",
  "data": [
    {"target": "D(2) dopamine receptor (Homo sapiens) (UniProt P14416)", "sequence (P14416 whole entry, looked up)": "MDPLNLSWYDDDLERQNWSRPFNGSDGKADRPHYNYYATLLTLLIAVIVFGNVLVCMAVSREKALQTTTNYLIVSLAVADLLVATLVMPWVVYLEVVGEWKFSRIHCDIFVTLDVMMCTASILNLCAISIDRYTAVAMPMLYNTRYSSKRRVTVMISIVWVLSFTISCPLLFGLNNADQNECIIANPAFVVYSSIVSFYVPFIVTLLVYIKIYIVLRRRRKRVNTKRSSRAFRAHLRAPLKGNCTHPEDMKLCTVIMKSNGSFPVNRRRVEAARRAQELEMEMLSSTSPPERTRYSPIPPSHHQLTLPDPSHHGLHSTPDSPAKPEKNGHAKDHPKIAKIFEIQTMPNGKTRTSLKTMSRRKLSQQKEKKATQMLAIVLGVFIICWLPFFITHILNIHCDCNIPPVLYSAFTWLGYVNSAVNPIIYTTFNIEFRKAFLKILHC", "test": "HTS Assay for Allosteric Antagonists of the Human D2 Dopamine Receptor: Primary Screen for Antagonists; also: 0% is about no effect", "conditions": "HEK293 TREx D2 cells, calcium flux, dopamine EC80; at 10 µM; hits give high values", "method_in_brief": "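HEK293 T-REx D2 cells, tet-induced, calcium dye no-wash. Cpd pintool add, 180 s kinetic, then EC80 DA, 180 s kinetic. Ca flux read.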", "values": [
      {"smiles": "COc1ccc(S(=O)(=O)N2CCOCC2)cc1NC(=O)c1ccc(OCC(C)C)c(OC)c1", "inhibition": "-9.24%"},
      {"smiles": "CNCC(O)CN1CCN(c2ccccc2OC)CC1", "note": "(stereo not drawn)", "inhibition": "-12.4%"},
      {"smiles": "O=C(Nn1cnc2ccccc2c1=O)c1ccc([N+](=O)[O-])cc1Cl", "inhibition": "-1.86%"},
      {"smiles": "CCOC(=O)N1CCN(Cc2nc3cc(NC(=O)CC)ccc3n2CC)CC1", "inhibition": "3.26%"},
      {"smiles": "CSc1ncccc1C(=O)Nc1ccc2c(c1)OCO2", "inhibition": "-3.04%"},
      {"smiles": "CC(=O)Nc1ccc(NC(=O)C(C)OC(=O)C2CC(=O)N(CCc3ccccc3)C2)cc1", "note": "(stereo not drawn)", "inhibition": "-0.386%"},
      {"smiles": "CCCCSc1[nH]c(=O)c(C(=O)OCC)cc1C#N", "inhibition": "30.2% (active)"},
      {"smiles": "CC(=O)c1sc(NC(=O)CCN2C(=O)C3CC=CCC3C2=O)nc1-c1ccccc1", "note": "(stereo not drawn)", "inhibition": "-8.46%"},
      {"smiles": "OCCC1CN(Cc2ccc(Oc3ncccn3)cc2)CCN1CCc1ccccc1", "note": "(stereo not drawn)", "inhibition": "-20.6%"},
      {"smiles": "COCc1c(C(=O)OCC(=O)Nc2ccc(OC(F)F)cc2)oc2ccccc12", "inhibition": "-10.8%"},
      {"smiles": "COc1ccccc1Nc1nnc(SC(C)C(=O)NC2CC2)s1", "note": "(stereo not drawn)", "inhibition": "-7.77%"},
      {"smiles": "CCC(C)(C)NC(=O)CN(C(=O)C(=O)Nc1ccc2c(c1)OCCO2)C(C)(C)CC", "inhibition": "-4.87%"},
      {"smiles": "N#CC1(NC(=O)COC(=O)Cc2n[nH]c(=O)c3ccccc23)CCCCC1", "inhibition": "-5.98%"},
      {"smiles": "COc1cccc(OC)c1OCCN1CCN(C(=O)c2ccco2)CC1", "inhibition": "63.6% (active)"},
      {"smiles": "COc1cc(C#Cc2ccc3cc(CCCO)oc(=O)c3c2)cc(OC)c1", "inhibition": "7.69%"},
      {"smiles": "CC1CC(C)CN(C/C=C/c2ccccc2[N+](=O)[O-])C1", "note": "(stereo not drawn)", "inhibition": "7.28%"},
      {"smiles": "O=C(COC(=O)c1ccccc1Cl)NC1CCCCCCC1", "inhibition": "40.2% (active)"},
      {"smiles": "CC1CCN(C(=O)COC(=O)CCC(=O)c2cccs2)CC1", "inhibition": "24%"},
      {"smiles": "O=C(Nc1cccc(-c2nnc(-c3ccccc3)o2)c1)C1CCCO1", "note": "(stereo not drawn)", "inhibition": "63% (active)"},
      {"smiles": "Cc1cccc(-n2c(Cc3cc(=O)[nH]c(=O)[nH]3)nnc2SCC(=O)Nc2cccc(C(F)(F)F)c2)c1", "inhibition": "36.6% (active)"},
      {"smiles": "CC(C)(C)C(=O)OCc1nc(-c2ccc(O)c(O)c2)cs1", "inhibition": "93.7% (active)"},
      {"smiles": "CC(=O)c1cccc(NC(=O)c2cc(C)nn2-c2ccccc2)c1", "inhibition": "-7.81%"},
      {"smiles": "Cc1ccc(C(CC(=O)O)NC(=O)c2ccc(S(=O)(=O)N3CCCC3)cc2)cc1", "note": "(stereo not drawn)", "inhibition": "8.12%"},
      {"smiles": "CC(C)N(C(=O)CSc1nnc(NC2CC2)s1)c1ccccc1", "inhibition": "-9.12%"},
      {"smiles": "CCc1noc(C)c1C(=O)Oc1ccc(N(C)S(=O)(=O)c2ccc(C)c(C)c2)cc1", "inhibition": "-5.58%"},
      {"smiles": "O=C(OCc1nnc(-c2ccccc2)o1)c1cc(=O)[nH]c2ccccc12", "inhibition": "6.34%"},
      {"smiles": "Cn1c(=O)[nH]c(=O)c2c1nc(CN1CCN(c3ccccc3F)CC1)n2CCc1ccccc1", "inhibition": "46.1% (active)"},
      {"smiles": "O=C(NNC(=O)c1ccc(-n2cncn2)c([N+](=O)[O-])c1)c1ccccc1", "inhibition": "1.81%"},
      {"smiles": "O=C(C1CCN(Cc2ccc(Cl)cc2)CC1)N1CCN(Cc2ccc3c(c2)OCO3)CC1", "inhibition": "-7.43%"},
      {"smiles": "O=C(CCc1nc2sc3c(c2c(=O)[nH]1)CCCC3)NCC(=O)Nc1ccccc1Br", "inhibition": "11%"},
      {"smiles": "COc1ccc(OCC(=O)NNC(=O)c2cccc(C)c2)cc1", "inhibition": "1.66%"},
      {"smiles": "COc1ccc(CN2CC(C(=O)NCCN3CCN(c4ccccc4F)CC3)CC2=O)cc1", "note": "(stereo not drawn)", "inhibition": "78.4% (active)"},
      {"smiles": "Cc1ccc(OCCCCN2CCCCC2)c(Br)c1", "inhibition": "73.5% (active)"},
      {"smiles": "CCCN(CC1CC1)C(=S)NC(=O)c1ccccc1Br", "inhibition": "6.85%"},
      {"smiles": "Cc1sc2nc(COC(=O)C(NC(=O)c3ccc(Cl)cc3Cl)C(C)C)[nH]c(=O)c2c1C", "note": "(stereo not drawn)", "inhibition": "4.89%"},
      {"smiles": "Cc1ccccc1C(=O)NCC(c1ccco1)N1CCc2ccccc21", "note": "(stereo not drawn)", "inhibition": "-18.5%"},
      {"smiles": "CCCCN(C(=O)c1ccc2ccccc2c1)c1c(N)n(CCCC)c(=O)[nH]c1=O", "inhibition": "-22.6%"},
      {"smiles": "CCOC(=O)CSc1nnc(-c2ccco2)n1C", "inhibition": "25.3%"},
      {"smiles": "O=c1ccc2c(-c3ccccc3S(=O)(=O)O)c3ccc(O)c(O)c3oc-2c1O", "inhibition": "13.3%"},
      {"smiles": "N/C(=N\\OC(=O)N1c2ccccc2Sc2ccccc21)c1ccc(Br)cc1", "inhibition": "-13.7%"},
      {"smiles": "O=C(Nc1ncc([N+](=O)[O-])s1)C1COc2ccccc2O1", "note": "(stereo not drawn)", "inhibition": "5.74%"},
      {"smiles": "COc1ccc(CN2CC(C(=O)NCCc3ccc(Cl)cc3)CC2=O)cc1", "note": "(stereo not drawn)", "inhibition": "4.69%"},
      {"smiles": "S=C(NCCCc1ccccc1)Nc1ccc(Br)cc1", "inhibition": "3.8%"},
      {"smiles": "CCc1nnc(NC(=O)CSc2nnc(Cc3ccccc3)n2-c2ccc(OC)cc2)s1", "inhibition": "0.9%"},
      {"smiles": "COC(=O)[C@]1(S(=O)(=O)c2ccccc2)C[C@@H]2ON=C(c3ccc(OC)cc3)[C@@H]2C1", "inhibition": "-8.41%"},
      {"smiles": "COc1cccc(CNC(=O)C(=O)NCCC2CCCCN2S(=O)(=O)c2ccc(C)cc2)c1", "note": "(stereo not drawn)", "inhibition": "-3.22%"},
      {"smiles": "COc1ccc(C(=O)OC(C)C(=O)NC2CCCC2)cc1S(=O)(=O)N1CCOCC1", "note": "(stereo not drawn)", "inhibition": "-6.41%"},
      {"smiles": "c1ccc(CC2CCN(c3nc4ccccc4n4cnnc34)CC2)cc1", "inhibition": "37.6% (active)"},
      {"smiles": "O=S(=O)(Nc1cc(Cl)ccc1N1CCOCC1)c1ccccc1Cl", "inhibition": "-22.2%"},
      {"smiles": "COc1cccc(NC(=O)COC(=O)/C=C/c2ccco2)c1", "inhibition": "13.2%"},
      {"smiles": "CSc1nc(-c2ccco2)nn1C(=O)CCc1ccccc1", "inhibition": "10.1%"},
      {"smiles": "Cc1sc2nc(CSCC(=O)NC3CCCCC3)[nH]c(=O)c2c1C", "inhibition": "7.49%"},
      {"smiles": "Nc1c(N(CCCO)C(=O)C2CCCC2)c(=O)[nH]c(=O)n1Cc1ccccc1", "inhibition": "10.6%"},
      {"smiles": "O=c1ccc(S(=O)(=O)N2CCCC2)cn1Cc1nc(-c2ccccc2)no1", "inhibition": "15.2%"},
      {"smiles": "CCOC(=O)N1CCN(C(=O)CSc2nc(=O)n3cccc(C)c3n2)CC1", "inhibition": "-1.99%"},
      {"smiles": "COc1cccc(CNC(=O)CCC2CCCN(C(=O)c3ccoc3C)C2)c1", "note": "(stereo not drawn)", "inhibition": "-10.4%"},
      {"smiles": "Clc1ccc(C[n+]2cc(-c3ccccc3)n3c2CCC3)cc1", "inhibition": "-18.7%"},
      {"smiles": "O=S(=O)(c1cccs1)N1CCN(CCOc2ccccc2)CC1", "inhibition": "-9.4%"},
      {"smiles": "OC(COCc1ccco1)CN1CCN(c2ccccc2)CC1", "note": "(stereo not drawn)", "inhibition": "74.4% (active)"},
      {"smiles": "N#Cc1ccccc1S(=O)(=O)N1CCN(Cc2c(O)ccc3ccccc23)CC1", "inhibition": "-16.7%"},
      {"smiles": "O=C(Nn1cnc2ccccc2c1=O)c1ccccc1", "inhibition": "31.2% (active)"},
      {"smiles": "C/C(=N\\NC(=O)CC(C)C)c1c(C(F)(F)F)[nH]n(-c2nc3ccccc3s2)c1=O", "inhibition": "-4.59%"},
      {"smiles": "COC(=O)c1ccc(NC(=O)C(C)N2C(=O)c3ccccc3C2=O)cc1", "note": "(stereo not drawn)", "inhibition": "4.17%"},
      {"smiles": "CCOC(=O)C1CCN(C(=O)Cn2nc(C)c3c(C)n(-c4ccccc4)nc3c2=O)CC1", "inhibition": "2.33%"},
      {"smiles": "CCCCNC(=O)Cn1nc(C)c(S(=O)(=O)N2CCOCC2)c1C", "inhibition": "4.53%"},
      {"smiles": "CC(C)(C)C(=O)CSc1ccc(S(=O)(=O)N2CCCC2)cn1", "inhibition": "5.12%"},
      {"smiles": "COc1ccccc1NC(=O)COc1ccc(C(=O)OCC(=O)N(C(C)C)C(C)C)cc1OC", "inhibition": "11.9%"},
      {"smiles": "Cc1ccn2c(=O)nc(SCC(=O)NCc3ccc(F)cc3)nc2c1", "inhibition": "17.8%"},
      {"smiles": "O=C(CCCNS(=O)(=O)c1cccc2nsnc12)NCCN1CCN(c2ccccc2F)CC1", "inhibition": "78.8% (active)"},
      {"smiles": "Cc1ccc(C(C)C)cc1OCCN1CCCC1", "inhibition": "-14.6%"},
      {"smiles": "O=C(Nc1ccccc1)c1nnsc1S(=O)(=O)c1ccc(Cl)cc1", "inhibition": "35.7% (active)"},
      {"smiles": "COc1ccc([C@H]2CC(=O)C=C(/C=C/c3ccccc3)C2)cc1", "inhibition": "11.1%"},
      {"smiles": "Cc1[nH]c2ccccc2c1/C=N/NC(=O)CNC(=O)c1ccc2c(c1)OCO2", "inhibition": "-12.8%"},
      {"smiles": "Cc1ccc(NC(=O)COC(=O)CN2CCCCCC2=O)c(C)c1", "inhibition": "-4.24%"},
      {"smiles": "C=C(C)CNc1cc(S(=O)(=O)N2CCOCC2)ccc1Oc1ccccc1", "inhibition": "-1.1%"},
      {"smiles": "O=S(=O)(c1ccccc1)N1CCC(c2ccccc2)CC1", "inhibition": "0.0462%"},
      {"smiles": "N#Cc1ccc(COC(=O)Cn2nnc(-c3ccccc3)n2)cc1", "inhibition": "32.5% (active)"},
      {"smiles": "CC1CN(CCCOc2ccccc2-c2ccccc2)CC(C)O1", "note": "(stereo not drawn)", "inhibition": "49.7% (active)"},
      {"smiles": "CCN(CC(=O)Nc1ccc(OC)cc1)C(=O)c1ccc(=O)n(Cc2ccccc2)n1", "inhibition": "7.28%"},
      {"smiles": "S=C(Nc1ccc(Br)cc1Cl)NC1CCN(Cc2ccccc2)CC1", "inhibition": "70.2% (active)"},
      {"smiles": "CC1(C(=O)OCC(=O)Nc2ncc(Cl)cc2Cl)CC1(Cl)Cl", "note": "(stereo not drawn)", "inhibition": "11.7%"},
      {"smiles": "CCN(CC)c1ccc(NC(=O)CN2C(=O)NC3(CCc4ccccc43)C2=O)cc1", "note": "(stereo not drawn)", "inhibition": "2.26%"},
      {"smiles": "Cc1ccc(S(=O)(=O)N2CCCCC2)cc1NC(=O)c1cccnc1", "inhibition": "1.41%"},
      {"smiles": "CCOc1ccc(NC(=O)CN(C)C(=O)c2cccc(S(=O)(=O)N3CCCC3)c2)cc1OCC", "inhibition": "-1.88%"},
      {"smiles": "CSCc1ccc(C(=O)Nc2cc(C)cc(C)c2)cc1", "inhibition": "30.3% (active)"},
      {"smiles": "CC(=O)Nc1cccc(C(=O)OCC(=O)c2ccc3c(c2)OCO3)c1", "inhibition": "13.5%"},
      {"smiles": "CCOCCCNCc1cc(Br)ccc1OCC", "inhibition": "6.96%"},
      {"smiles": "Cc1ccc(NC(=O)C(C)OC(=O)Cc2c[nH]c3ccccc23)cc1S(=O)(=O)N1CCOCC1", "note": "(stereo not drawn)", "inhibition": "-4.91%"},
      {"smiles": "Cc1c(CN2CCC(C)CC2)c(=O)n(-c2ccccc2)n1C", "inhibition": "-7.69%"},
      {"smiles": "O=C(COC(=O)CCCN1C(=O)c2cccc3cccc(c23)C1=O)NC1CCS(=O)(=O)C1", "note": "(stereo not drawn)", "inhibition": "1.37%"},
      {"smiles": "O=C(CN1CCN(C2CCS(=O)(=O)C2)CC1)N1N=C(c2ccc(Cl)cc2)CC1c1ccco1", "note": "(stereo not drawn)", "inhibition": "-10.4%"},
      {"smiles": "O=C(COC(=O)C1CC2CCCC(C1)C2=O)NC(=O)c1ccccc1", "note": "(stereo not drawn)", "inhibition": "-17.3%"},
      {"smiles": "CCN(CC(=O)NCc1ccc(Cl)cc1)C(=O)CSc1ccccc1", "inhibition": "-4.45%"}
    ]}
  ]
}
